We go through one sequence from publication PMC7862700, “An all-to-all approach to the identification of sequence-specific readers for epigenetic DNA modifications on cytosine”.

Holding throughout (assay): DAPPL (digital affinity profiling via proximity ligation, sequencing); 10 mM Tris-HCl pH 7.5, 50 mM NaCl, 1 mM DTT, 4% glycerol, room temperature, 30 min; GST-TFs on glutathione beads, 16-mer random dsDNA library, 0.1% formaldehyde crosslink after washing; high values mean tight binding
In one assay the target is T1, FLI1 (Homo sapiens, UniProt Q01543 1-452).
T1 sequence: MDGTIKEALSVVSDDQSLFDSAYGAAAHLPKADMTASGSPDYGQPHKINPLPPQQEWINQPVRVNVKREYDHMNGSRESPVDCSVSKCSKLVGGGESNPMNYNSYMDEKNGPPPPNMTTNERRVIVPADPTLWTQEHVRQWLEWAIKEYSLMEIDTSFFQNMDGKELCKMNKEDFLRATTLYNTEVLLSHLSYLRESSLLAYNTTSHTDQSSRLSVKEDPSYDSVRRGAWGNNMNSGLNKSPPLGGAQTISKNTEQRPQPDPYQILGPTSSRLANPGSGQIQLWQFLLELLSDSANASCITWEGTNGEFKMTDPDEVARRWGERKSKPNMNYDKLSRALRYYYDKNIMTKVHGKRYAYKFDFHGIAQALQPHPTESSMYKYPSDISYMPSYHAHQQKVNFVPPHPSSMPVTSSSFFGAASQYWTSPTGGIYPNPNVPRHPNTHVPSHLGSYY
The settings on record: protein: recombinant; tags: N-terminal GST; dsDNA, one strand shown. An outline of the steps: (§1)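 In yeast, human transcription factors were expressed with a GST fusion, then pulled down on glutathione beads and given DNA barcodes. Pooled with a tag-only sample, they were exposed to 200 nmole of a 16-mer random double-stranded DNA library (Tris/NaCl/DTT/glycerol buffer, room temperature, 30 min), washed, crosslinked with 0.1% formaldehyde, proximity-ligated using BsaI/T4 ligase for 1 h at 37 °C, PCR-amplified and read on an Illumina NextSeq500. Each hexamer's frequency of reads for a factor, divided by the matching frequency for the tag-only sample, gives the binding signal.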

A further assay has as its target T2, ELK1 (Homo sapiens, UniProt P19419 1-428).
T2 sequence: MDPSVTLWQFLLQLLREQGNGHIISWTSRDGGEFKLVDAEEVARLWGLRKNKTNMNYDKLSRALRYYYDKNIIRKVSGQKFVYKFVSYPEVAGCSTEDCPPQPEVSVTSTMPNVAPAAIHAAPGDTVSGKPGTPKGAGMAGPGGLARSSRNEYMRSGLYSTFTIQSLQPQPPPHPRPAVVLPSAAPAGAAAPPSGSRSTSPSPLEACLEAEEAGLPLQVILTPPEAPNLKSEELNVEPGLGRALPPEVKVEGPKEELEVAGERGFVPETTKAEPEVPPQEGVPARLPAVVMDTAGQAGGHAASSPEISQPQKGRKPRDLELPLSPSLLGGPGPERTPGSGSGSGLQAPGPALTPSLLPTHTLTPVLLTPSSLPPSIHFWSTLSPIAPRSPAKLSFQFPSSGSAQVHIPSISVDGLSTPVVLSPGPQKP
Conditions: protein: recombinant; tags: N-terminal GST; dsDNA, one strand shown. An outline of the steps:
as §1

In another assay the target is T3, GABPA (Homo sapiens, UniProt Q06546 1-454).
T3 sequence: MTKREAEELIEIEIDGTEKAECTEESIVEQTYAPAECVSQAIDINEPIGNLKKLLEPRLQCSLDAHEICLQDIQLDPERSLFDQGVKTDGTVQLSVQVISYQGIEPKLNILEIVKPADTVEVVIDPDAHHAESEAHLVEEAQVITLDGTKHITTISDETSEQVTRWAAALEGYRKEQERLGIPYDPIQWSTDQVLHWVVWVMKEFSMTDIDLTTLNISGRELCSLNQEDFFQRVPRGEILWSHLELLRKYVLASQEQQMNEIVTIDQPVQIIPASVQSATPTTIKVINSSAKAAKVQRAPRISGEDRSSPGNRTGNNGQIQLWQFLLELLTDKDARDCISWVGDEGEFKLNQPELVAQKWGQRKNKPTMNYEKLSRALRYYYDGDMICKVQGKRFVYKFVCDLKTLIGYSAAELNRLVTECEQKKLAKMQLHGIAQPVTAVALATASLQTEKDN
The settings on record: protein: recombinant; tags: N-terminal GST; dsDNA, one strand shown. An outline of the steps:
as §1

The target in a further assay is T4, ERG (Homo sapiens, UniProt P11308 1-479).
T4 sequence: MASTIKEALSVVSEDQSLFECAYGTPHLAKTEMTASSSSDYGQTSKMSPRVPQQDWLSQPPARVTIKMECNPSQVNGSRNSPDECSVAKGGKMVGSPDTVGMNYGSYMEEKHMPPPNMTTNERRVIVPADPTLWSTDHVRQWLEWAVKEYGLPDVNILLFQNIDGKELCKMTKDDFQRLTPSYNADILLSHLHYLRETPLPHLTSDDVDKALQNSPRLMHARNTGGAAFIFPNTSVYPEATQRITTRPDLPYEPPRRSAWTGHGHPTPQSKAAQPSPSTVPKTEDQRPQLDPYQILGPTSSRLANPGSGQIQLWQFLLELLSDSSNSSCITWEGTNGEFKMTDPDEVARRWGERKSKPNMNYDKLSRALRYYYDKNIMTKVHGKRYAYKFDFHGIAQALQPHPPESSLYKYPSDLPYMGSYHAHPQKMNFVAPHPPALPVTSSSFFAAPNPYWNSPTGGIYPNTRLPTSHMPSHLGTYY
The settings on record: protein: recombinant; tags: N-terminal GST; dsDNA, one strand shown. An outline of the steps:
as §1

The target of a further assay is ELF1 (Homo sapiens, UniProt P32519 1-619). The settings on record: protein: recombinant; tags: N-terminal GST; dsDNA, one strand shown. An outline of the steps: as §1
Another assay concerns the target T5, EHF (Homo sapiens, UniProt Q9NZC4 1-300).
T5 sequence: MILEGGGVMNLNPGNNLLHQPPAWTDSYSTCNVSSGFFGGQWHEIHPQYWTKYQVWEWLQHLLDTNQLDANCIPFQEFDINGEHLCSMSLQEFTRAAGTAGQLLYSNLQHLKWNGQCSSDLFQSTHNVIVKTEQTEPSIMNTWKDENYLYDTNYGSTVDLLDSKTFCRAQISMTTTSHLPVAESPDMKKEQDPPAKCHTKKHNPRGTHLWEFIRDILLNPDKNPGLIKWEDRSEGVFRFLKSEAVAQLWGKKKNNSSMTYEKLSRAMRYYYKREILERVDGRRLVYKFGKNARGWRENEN
The settings on record: protein: recombinant; tags: N-terminal GST; dsDNA, one strand shown. An outline of the steps: as §1

The next assay has as its target SPI1 (Homo sapiens, UniProt P17947 1-270). The settings on record: protein: recombinant; tags: N-terminal GST; dsDNA, one strand shown. An outline of the steps:
as §1

In a further assay the target is SPIB (Homo sapiens, UniProt Q01892 1-262). The settings on record: protein: recombinant; tags: N-terminal GST; dsDNA, one strand shown. An outline of the steps: as §1
A further assay concerns the target T6, ELK3 (Homo sapiens, UniProt P41970 1-407).
T6 sequence: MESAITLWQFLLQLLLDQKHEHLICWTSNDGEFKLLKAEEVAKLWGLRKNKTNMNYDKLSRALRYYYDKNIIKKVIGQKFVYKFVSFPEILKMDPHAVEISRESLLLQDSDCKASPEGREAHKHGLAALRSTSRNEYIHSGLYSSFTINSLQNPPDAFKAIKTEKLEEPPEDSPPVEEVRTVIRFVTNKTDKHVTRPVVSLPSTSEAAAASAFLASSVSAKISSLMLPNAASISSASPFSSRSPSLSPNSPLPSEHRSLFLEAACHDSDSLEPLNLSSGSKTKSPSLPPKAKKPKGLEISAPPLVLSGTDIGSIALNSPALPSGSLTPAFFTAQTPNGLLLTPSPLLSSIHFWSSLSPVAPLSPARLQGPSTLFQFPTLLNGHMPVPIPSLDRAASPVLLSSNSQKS
The settings on record: protein: recombinant; tags: N-terminal GST; dsDNA, one strand shown. An outline of the steps:
as §1

A further assay deals with T7, FEV (Homo sapiens, UniProt Q99581 1-238).
T7 sequence: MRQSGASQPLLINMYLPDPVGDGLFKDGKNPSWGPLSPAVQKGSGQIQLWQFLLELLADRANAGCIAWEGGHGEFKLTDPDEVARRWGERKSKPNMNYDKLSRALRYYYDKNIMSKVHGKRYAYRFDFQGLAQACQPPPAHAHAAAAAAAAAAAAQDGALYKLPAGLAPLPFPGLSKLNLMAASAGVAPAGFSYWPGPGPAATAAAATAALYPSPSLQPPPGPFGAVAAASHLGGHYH
Conditions: protein: recombinant; tags: N-terminal GST; dsDNA, one strand shown. An outline of the steps: as §1

The target in another assay is ETV5 (Homo sapiens, UniProt P41161 1-510). The settings on record: protein: recombinant; tags: N-terminal GST; dsDNA, one strand shown. An outline of the steps:
as §1

Another assay concerns the target HSF1 (Homo sapiens, UniProt Q00613 1-529). The settings on record: protein: recombinant; tags: N-terminal GST; chain copies: 3; dsDNA, one strand shown. An outline of the steps: as §1
A further assay deals with T8, SPIC (Homo sapiens, UniProt Q8N5J4 1-248).
T8 sequence: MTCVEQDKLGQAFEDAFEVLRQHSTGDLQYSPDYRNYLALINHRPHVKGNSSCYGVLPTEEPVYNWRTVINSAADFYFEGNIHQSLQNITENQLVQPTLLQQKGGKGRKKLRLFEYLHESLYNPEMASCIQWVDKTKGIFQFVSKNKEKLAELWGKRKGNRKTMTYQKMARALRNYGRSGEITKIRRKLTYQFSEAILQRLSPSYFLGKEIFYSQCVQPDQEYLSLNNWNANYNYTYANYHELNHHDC
Conditions: protein: recombinant; tags: N-terminal GST; dsDNA, one strand shown. An outline of the steps:
as §1

The next assay addresses ELF4 (Homo sapiens, UniProt Q99607 1-663). Conditions: protein: recombinant; tags: N-terminal GST; dsDNA, one strand shown. An outline of the steps: as §1
A further assay has as its target T9, ELK4 (Homo sapiens, UniProt P28324-2 1-405).
T9 sequence: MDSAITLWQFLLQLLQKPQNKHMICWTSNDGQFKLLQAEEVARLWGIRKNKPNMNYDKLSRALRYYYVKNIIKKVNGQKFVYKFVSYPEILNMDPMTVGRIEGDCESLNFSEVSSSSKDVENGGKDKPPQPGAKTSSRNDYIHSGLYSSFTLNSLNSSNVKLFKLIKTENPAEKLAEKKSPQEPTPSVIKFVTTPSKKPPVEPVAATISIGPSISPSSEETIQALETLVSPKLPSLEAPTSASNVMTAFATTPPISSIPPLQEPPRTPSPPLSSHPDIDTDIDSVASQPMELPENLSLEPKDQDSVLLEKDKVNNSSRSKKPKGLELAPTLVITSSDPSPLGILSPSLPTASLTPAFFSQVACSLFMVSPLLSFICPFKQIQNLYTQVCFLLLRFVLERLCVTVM
The settings on record: protein: recombinant; tags: N-terminal GST; dsDNA, one strand shown. An outline of the steps:
as §1

The target in another assay is T10, ETV2 (Homo sapiens, UniProt O00321 1-342).
T10 sequence: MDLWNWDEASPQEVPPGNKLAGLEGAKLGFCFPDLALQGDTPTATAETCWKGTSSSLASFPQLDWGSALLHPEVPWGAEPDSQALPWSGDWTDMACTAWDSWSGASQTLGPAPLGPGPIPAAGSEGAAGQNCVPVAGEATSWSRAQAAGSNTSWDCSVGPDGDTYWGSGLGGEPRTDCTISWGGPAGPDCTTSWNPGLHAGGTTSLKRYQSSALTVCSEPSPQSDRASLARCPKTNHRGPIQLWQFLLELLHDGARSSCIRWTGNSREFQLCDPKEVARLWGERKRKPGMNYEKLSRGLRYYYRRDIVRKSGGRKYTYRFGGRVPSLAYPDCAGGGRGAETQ
Conditions: protein: recombinant; tags: N-terminal GST; dsDNA, one strand shown. An outline of the steps: as §1

The target of another assay is T11, ELF3 (Homo sapiens, UniProt P78545 1-371).
T11 sequence: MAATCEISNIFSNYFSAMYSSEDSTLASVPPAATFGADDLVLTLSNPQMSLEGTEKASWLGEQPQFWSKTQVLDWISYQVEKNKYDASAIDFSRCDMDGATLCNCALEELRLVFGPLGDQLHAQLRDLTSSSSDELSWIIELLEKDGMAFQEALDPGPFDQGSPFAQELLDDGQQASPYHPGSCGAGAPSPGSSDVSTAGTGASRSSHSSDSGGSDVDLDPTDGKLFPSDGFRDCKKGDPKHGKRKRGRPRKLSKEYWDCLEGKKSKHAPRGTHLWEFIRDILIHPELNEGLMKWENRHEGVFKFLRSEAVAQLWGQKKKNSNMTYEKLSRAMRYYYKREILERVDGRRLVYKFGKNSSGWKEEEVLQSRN
The settings on record: protein: recombinant; tags: N-terminal GST; dsDNA, one strand shown. An outline of the steps:
as §1

Another assay has as its target CRX (Homo sapiens, UniProt O43186 1-299). The settings on record: protein: recombinant; tags: N-terminal GST; dsDNA, one strand shown. An outline of the steps: as §1
The target in the next assay is ETV1 (Homo sapiens, UniProt P50549 1-477). The settings on record: protein: recombinant; tags: N-terminal GST; dsDNA, one strand shown. An outline of the steps:
as §1

Chain of HSF1 (Q00613 whole entry): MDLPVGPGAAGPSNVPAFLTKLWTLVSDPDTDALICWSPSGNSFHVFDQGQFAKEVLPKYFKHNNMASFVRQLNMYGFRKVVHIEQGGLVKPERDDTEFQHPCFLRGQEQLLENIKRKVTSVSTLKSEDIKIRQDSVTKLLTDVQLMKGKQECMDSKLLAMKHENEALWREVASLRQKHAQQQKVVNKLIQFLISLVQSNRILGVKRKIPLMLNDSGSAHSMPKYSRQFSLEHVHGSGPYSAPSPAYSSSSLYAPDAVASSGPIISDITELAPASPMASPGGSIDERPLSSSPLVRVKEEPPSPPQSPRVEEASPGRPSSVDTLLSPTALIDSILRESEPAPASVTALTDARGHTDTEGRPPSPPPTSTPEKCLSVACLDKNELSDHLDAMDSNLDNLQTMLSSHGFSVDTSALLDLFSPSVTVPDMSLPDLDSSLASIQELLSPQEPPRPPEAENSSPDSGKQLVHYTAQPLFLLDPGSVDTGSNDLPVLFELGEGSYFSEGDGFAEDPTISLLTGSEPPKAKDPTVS
Chain of SPIB (Q01892 whole entry): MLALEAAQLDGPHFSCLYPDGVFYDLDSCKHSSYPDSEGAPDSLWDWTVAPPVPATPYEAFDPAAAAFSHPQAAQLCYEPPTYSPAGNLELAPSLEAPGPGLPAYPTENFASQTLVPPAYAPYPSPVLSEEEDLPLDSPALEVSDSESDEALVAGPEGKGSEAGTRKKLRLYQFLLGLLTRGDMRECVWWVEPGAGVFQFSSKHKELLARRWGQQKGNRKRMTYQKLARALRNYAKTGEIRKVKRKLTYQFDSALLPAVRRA
Chain of ELF1 (P32519 whole entry): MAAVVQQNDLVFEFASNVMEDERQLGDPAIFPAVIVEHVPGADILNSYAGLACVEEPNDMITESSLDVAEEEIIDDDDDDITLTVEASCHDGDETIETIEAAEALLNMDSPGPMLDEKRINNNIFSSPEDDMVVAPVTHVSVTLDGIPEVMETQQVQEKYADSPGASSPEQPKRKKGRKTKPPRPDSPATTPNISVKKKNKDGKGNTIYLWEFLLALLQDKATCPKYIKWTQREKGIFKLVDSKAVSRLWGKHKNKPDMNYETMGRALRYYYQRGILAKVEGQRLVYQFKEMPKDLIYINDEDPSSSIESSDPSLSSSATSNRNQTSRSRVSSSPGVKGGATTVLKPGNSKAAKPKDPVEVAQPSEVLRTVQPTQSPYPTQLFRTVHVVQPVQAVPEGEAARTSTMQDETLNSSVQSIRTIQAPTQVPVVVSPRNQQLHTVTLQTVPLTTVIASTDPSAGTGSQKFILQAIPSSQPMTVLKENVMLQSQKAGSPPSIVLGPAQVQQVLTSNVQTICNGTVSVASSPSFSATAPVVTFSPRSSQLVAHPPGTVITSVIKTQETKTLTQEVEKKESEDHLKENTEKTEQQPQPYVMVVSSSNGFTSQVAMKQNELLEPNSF
Chain of ETV5 (P41161 whole entry): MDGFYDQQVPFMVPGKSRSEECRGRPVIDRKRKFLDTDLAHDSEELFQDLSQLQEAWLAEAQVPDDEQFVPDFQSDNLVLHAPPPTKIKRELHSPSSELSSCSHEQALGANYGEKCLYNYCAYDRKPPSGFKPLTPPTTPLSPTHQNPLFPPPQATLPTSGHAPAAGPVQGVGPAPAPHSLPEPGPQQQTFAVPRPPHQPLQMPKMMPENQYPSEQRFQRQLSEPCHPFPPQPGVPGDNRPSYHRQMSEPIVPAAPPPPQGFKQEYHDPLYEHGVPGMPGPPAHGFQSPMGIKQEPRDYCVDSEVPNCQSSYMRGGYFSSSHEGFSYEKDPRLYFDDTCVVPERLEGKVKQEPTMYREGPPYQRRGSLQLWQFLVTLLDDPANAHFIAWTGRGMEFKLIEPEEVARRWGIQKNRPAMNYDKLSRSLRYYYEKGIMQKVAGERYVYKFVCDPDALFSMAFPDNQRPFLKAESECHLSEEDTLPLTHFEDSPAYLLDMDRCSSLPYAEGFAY
Chain of CRX (O43186 whole entry): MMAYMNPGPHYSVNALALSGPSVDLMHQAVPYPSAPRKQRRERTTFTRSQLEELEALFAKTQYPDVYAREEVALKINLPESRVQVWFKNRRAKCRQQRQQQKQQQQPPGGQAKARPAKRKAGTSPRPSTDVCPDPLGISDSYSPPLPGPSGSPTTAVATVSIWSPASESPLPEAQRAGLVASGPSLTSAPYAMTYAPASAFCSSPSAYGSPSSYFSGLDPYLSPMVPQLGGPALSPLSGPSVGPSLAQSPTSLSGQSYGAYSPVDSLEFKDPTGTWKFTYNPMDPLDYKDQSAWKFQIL
Chain of ELF4 (Q99607 whole entry): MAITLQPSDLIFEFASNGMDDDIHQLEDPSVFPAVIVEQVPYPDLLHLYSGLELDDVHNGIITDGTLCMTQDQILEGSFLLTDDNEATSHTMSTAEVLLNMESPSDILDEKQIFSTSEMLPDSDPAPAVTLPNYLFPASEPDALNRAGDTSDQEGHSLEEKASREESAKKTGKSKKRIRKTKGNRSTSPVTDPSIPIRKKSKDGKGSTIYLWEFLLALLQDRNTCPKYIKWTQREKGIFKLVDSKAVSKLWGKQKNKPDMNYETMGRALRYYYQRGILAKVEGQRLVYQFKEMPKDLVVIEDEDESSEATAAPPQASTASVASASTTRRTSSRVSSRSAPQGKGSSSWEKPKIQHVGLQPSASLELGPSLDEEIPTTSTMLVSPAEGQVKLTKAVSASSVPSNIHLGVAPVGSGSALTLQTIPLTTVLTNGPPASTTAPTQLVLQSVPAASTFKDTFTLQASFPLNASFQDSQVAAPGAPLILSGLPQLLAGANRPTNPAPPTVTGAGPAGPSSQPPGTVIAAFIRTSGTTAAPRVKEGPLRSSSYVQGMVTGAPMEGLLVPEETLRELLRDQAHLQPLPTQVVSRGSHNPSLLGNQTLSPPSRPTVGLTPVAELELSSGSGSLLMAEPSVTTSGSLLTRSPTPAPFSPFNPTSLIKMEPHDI
Chain of ETV1 (P50549 whole entry): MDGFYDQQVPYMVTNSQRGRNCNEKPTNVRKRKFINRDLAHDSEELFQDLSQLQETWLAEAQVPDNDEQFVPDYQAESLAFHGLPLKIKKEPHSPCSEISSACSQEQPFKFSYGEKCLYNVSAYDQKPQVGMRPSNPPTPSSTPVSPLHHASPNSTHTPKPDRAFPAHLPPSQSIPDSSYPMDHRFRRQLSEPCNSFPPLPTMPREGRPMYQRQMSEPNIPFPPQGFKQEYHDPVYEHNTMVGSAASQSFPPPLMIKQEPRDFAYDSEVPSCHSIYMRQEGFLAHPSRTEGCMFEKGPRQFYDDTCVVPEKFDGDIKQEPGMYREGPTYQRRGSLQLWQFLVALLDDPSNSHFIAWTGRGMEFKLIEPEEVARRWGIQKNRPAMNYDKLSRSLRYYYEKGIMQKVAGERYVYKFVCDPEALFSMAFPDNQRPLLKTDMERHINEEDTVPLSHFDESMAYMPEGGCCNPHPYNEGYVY

GTAATT: the binding signal is 1.23 fold enrichment (6-mer frequency, TF over GST control) with FLI1; 1.1 fold enrichment (6-mer frequency, TF over GST control) in the assay with ELK1; 1.19 fold enrichment (6-mer frequency, TF over GST control) with GABPA; 1.19 fold enrichment (6-mer frequency, TF over GST control) with ERG; 1.22 fold enrichment (6-mer frequency, TF over GST control) in the assay with ELF1; 1.21 fold enrichment (6-mer frequency, TF over GST control) with EHF. Moreover, the binding signal in the assay with SPI1 is 1.25 fold enrichment (6-mer frequency, TF over GST control); with SPIB, 1.23 fold enrichment (6-mer frequency, TF over GST control); in the assay with ELK3 it was 1.29 fold enrichment (6-mer frequency, TF over GST control); with FEV, 1.16 fold enrichment (6-mer frequency, TF over GST control); with ETV5 it was 1.23 fold enrichment (6-mer frequency, TF over GST control); with HSF1, 1.36 fold enrichment (6-mer frequency, TF over GST control). The binding signal with SPIC is 1.21 fold enrichment (6-mer frequency, TF over GST control); with ELF4, 1.22 fold enrichment (6-mer frequency, TF over GST control); with ELK4, 1.11 fold enrichment (6-mer frequency, TF over GST control); in the assay with ETV2 it was 1.31 fold enrichment (6-mer frequency, TF over GST control); in the assay with ELF3, 1.19 fold enrichment (6-mer frequency, TF over GST control); with CRX, 1.59 fold enrichment (6-mer frequency, TF over GST control). The binding signal with ETV1 was 1.3 fold enrichment (6-mer frequency, TF over GST control).
